The record followed here is PubChem BioAssay (EPA / NIEHS).

What is called AC50 is the midpoint of the concentration-response curve, whichever way the signal moves.

In assay [1] the target is Myc proto-oncogene protein (Homo sapiens) (UniProt P01106). Kind of assay: ATG_Myc_CIS: Attagene CIS-FACTORIAL HepG2 Assay for human Myelocytomatosis (Myc) Proto-Oncogene Transcription Factor (AID 2282990). To be noted: HepG2, Attagene cis-reporter transcription factor activity; actives raise or lower the signal. Put shortly: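 HepG2, transient MRTU transfection (cis promoters, endogenous TFs); 24 h dosing; TriZol RNA → oligo(dT) RT → PCR → 6-FAM primer extension → HpaI cut → CE. Bidirectional fit vs DMSO.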
Chain of Myc proto-oncogene protein (Homo sapiens) (P01106 whole entry, looked up): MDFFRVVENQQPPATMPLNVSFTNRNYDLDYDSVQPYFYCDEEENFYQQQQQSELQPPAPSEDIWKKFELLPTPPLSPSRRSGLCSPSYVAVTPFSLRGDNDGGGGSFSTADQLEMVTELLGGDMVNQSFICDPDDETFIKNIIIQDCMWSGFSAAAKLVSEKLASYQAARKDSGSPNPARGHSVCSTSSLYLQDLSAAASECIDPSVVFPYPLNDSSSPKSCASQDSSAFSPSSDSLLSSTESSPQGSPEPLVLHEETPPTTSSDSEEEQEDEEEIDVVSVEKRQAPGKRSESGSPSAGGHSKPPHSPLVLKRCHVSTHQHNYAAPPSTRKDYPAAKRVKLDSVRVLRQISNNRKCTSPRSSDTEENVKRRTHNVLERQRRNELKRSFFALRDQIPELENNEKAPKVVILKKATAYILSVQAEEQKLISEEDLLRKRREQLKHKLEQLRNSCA

Assay [2] can be described thus: ATG_NF_kB_CIS: Attagene CIS-FACTORIAL HepG2 Assay for human Nuclear Factor Kappa B (NF-kB) (AID 2282991). Conditions: HepG2 Attagene cis-factorial NF-kB reporter mRNA; actives raise or lower the signal. Put shortly: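 HepG2 cells transfected with cis-promoter-driven reporter units, so endogenous transcription factor activity is measured. Reporter mRNA quantified 24 h after dosing by RT-PCR and capillary electrophoresis, with bidirectional fitting against DMSO.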

A short description of assay [3]: ATG_NRF2_ARE_CIS: Attagene CIS-FACTORIAL HepG2 Assay for human Nuclear Factor Erythroid 2 Related Factor 2 (NFR2) response to Antioxidant Response Elements (ARE) (AID 2282992). To be noted: HepG2 Attagene ARE/NRF2 reporter, transcription factor activity; actives raise or lower the signal. Put shortly: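 Endogenous transcription factor activity read out as reporter transcript levels (RT-PCR plus capillary electrophoresis, fluorescence) in transiently transfected HepG2 cells. Measured at 24 h after dosing; gain or loss of signal fitted versus DMSO.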

Assay [4] can be described thus: ATG_Oct_MLP_CIS: Attagene CIS-FACTORIAL HepG2 Assay for human Octamer-Binding Transcription Factor (Oct) (AID 2282993). Conditions: HepG2 Attagene cis-factorial Oct reporter, mRNA; actives raise or lower the signal. Put shortly:
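Readout is reporter transcript level from RT-PCR with fluorescent primer extension and capillary electrophoresis, fitted in both directions against DMSO. Transfected HepG2 reporter units report endogenous factor activity after 24 h dosing.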

Assay [5] has as its target Cellular tumor antigen p53 (Homo sapiens) (UniProt P04637). Kind of assay: ATG_p53_CIS: Attagene CIS-FACTORIAL HepG2 Assay for human p53 Transcription Factor (AID 2282994). Conditions: HepG2 p53 cis-element reporter, Attagene mRNA; actives raise or lower the signal. Put shortly: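 Endogenous p53 activity read in transiently transfected HepG2 from a cis-element-driven reporter transcript after 24 h exposure. RNA reverse-transcribed, PCR-amplified, fluorescently labelled and sized by capillary electrophoresis; gain or loss fitted against DMSO baseline.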

Assay [6] in a line: BSK_3C_TissueFactor: BioMAP Diversity Plus: 3C Assay for Tissue Factor Biomarker Activity (AID 2282997). To be noted: BioMAP 3C HUVEC, tissue factor biomarker readout; actives raise or lower the signal. Put shortly:
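Readout: Tissue Factor ELISA. Cells: human primary umbilical vein endothelium. Time: 24 h after dosing. Analysis: bidirectional fit, DMSO baseline.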

Assay [7] can be described thus: BSK_3C_uPAR: BioMAP Diversity Plus: 3C Assay for Urokinase-type plasminogen activator receptor (uPAR) Biomarker Activity (AID 2282998). To be noted: BioMAP 3C HUVEC, uPAR biomarker ELISA; actives raise or lower the signal. Put shortly: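 Cell-surface uPAR on HUVEC (3C system) read by ELISA at 24 h post-treatment, with DMSO as baseline and fitting in both directions. Parallel cultures stained with SRB to flag overt cytotoxicity.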

Assay [8] in a line: BSK_3C_VCAM1: BioMAP Diversity Plus: 3C Assay for Vascular cell adhesion molecule 1 (VCAM1) Biomarker Activity (AID 2282999). Conditions: BioMAP 3C HUVEC, VCAM1 ELISA, cytokine-stimulated; actives raise or lower the signal. Put shortly:
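Activity fitted in both directions relative to DMSO, with ELISA measurement of the surface marker on primary HUVEC (3C) at 24 h post-treatment; parallel SRB staining (0.1% SRB, TCA-fixed, 560 nm) flagged overt cytotoxicity.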
(An ELISA detects its analyte on a solid surface through an enzyme-linked reagent.)

The nature of assay [9]: BSK_4H_Eotaxin3: BioMAP Diversity Plus: 4H Assay for Eotaxin 3 Biomarker Activity (AID 2283000).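 Note: CCL26 protein level quantified by ELISA in parallel with SRB cytotoxicity check.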 To be noted: primary human endothelial cells (HUVEC); actives raise or lower the signal. Put shortly: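 HUVEC, 24 h post-dose, ELISA for Eotaxin-3/CCL26. Gain or loss of signal fitted bidirectionally vs DMSO baseline.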
Assay [10] concerns the target human Peroxisome Proliferator-activated Receptor alpha (PPARa), PPARA (gene 5465) (UniProt Q07869). Kind of assay: ATG_PPARa_TRANS: Attagene TRANS-FACTORIAL HepG2 Assay for human Peroxisome Proliferator-activated Receptor alpha (PPARa) (AID 2283001; active = hit-call score of the fitted dose curve at least 0.9, where 1 is the maximum). Put shortly:
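Transfected HepG2 cells treated with test chemical for 24 h. RNA isolated, reverse-transcribed with oligo(dT), PCR-amplified, FAM-labelled and HpaI-digested. Fragments sized by capillary electrophoresis; gain-of-signal fit relative to DMSO.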

Read-out in assay [11]: Intercellular Adhesion Molecule 1 (ICAM1), ICAM1 (gene 3383)
Kind of assay: BSK_3C_ICAM1: BioMAP Diversity Plus: 3C Assay for Intercellular Adhesion Molecule 1 (ICAM1) Biomarker Activity (AID 2283003). To be noted: primary human endothelial cells (HUVEC); actives raise or lower the signal. Put shortly:
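ELISA read-out of ICAM-1; HUVEC (primary human), 3C system, 24 h post-dosing; bidirectional fit vs DMSO baseline.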

Assay [12] can be described thus: BSK_3C_Proliferation: Cell Proliferation Assessment in the BioMAP Diversity Plus: 3C Assay (AID 2283006). Conditions: primary human endothelial cells (HUVEC). Put shortly: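 HUVEC, sub-confluent; 48 h chemical exposure; 10% TCA fix, 0.1% SRB stain, A560 total protein. Gain or loss of signal fitted both directions vs DMSO control.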
Assay [13] has as its target Peroxisome proliferator-activated receptor gamma (Homo sapiens) (UniProt P37231). Kind of assay: ATG_PPARg_TRANS: Attagene TRANS-FACTORIAL HepG2 Assay for human Peroxisome Proliferator-activated Receptor-gamma (PPARg) (AID 2283007; active = hit-call score of the fitted dose curve at least 0.9, where 1 is the maximum). Put shortly:
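HepG2 cells are transiently transfected with GAL4-UAS reporter units driven by chimeric NR-Gal4 fusions and dosed for 24 h. Reporter mRNA is quantified by RT-PCR, 6-FAM labelling, HpaI digestion and capillary electrophoresis. Induction is scored against DMSO.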

For assay [14], the target named is Nuclear receptor subfamily 1 group I member 2 (Homo sapiens) (UniProt O75469). Kind of assay: ATG_PXR_TRANS: Attagene TRANS-FACTORIAL HepG2 Assay for human Pregnane X Receptor (PXR) (AID 2283008; active = hit-call score of the fitted dose curve at least 0.9, where 1 is the maximum). Put shortly:
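Transactivation by exogenous PXR–GAL4 fusion measured as reporter transcript induction after 24 h compound treatment of transfected human HepG2 cells. Read-out via RT-PCR and capillary electrophoresis of labelled fragments, fitted upward relative to DMSO.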

The target of assay [15] is human Peroxisome Proliferator-activated Receptor delta (PPARd), PPARD (gene 5467) (UniProt Q03181). Kind of assay: ATG_PPARd_TRANS: Attagene TRANS-FACTORIAL HepG2 Assay for human Peroxisome Proliferator-activated Receptor delta (PPARd) (AID 2283002; active = hit-call score of the fitted dose curve at least 0.9, where 1 is the maximum). Put shortly: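 Transient HepG2 transfection (multiple GAL4-UAS RTUs, chimeric receptor-Gal4); 24 h dosing; total RNA → oligo(dT) RT → PCR → 6-FAM primer extension → HpaI cut → CE. Positive direction vs DMSO.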
Chain of human Peroxisome Proliferator-activated Receptor delta (PPARd), PPARD (gene 5467) (Q03181 whole entry, looked up, the tested form may be a part): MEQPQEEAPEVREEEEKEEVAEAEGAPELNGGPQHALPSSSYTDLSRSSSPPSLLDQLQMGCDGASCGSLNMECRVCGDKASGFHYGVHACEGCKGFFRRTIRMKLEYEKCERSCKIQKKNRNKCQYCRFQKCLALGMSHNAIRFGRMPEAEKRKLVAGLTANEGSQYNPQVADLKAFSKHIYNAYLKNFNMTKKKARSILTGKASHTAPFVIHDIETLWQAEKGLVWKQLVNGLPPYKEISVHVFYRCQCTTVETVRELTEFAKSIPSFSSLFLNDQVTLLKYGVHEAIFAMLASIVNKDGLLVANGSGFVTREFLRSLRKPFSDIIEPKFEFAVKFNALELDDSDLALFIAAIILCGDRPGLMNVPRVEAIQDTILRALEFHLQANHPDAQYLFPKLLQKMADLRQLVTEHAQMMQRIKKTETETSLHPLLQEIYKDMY

Assay [16] deals with human RAR-related Orphan Receptor beta (RORb), RORB (gene 6096) (UniProt Q92753). Description: ATG_RORb_TRANS: Attagene TRANS-FACTORIAL HepG2 Assay for human RAR-related Orphan Receptor beta (RORb) (AID 2283010; active = hit-call score of the fitted dose curve at least 0.9, where 1 is the maximum). Put shortly:
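HepG2, transient MRTU transfection (GAL4-UAS reporters, exogenous NR-Gal4 chimeras); 24 h compound exposure; total RNA → RT-PCR → 6-FAM primer extension → HpaI digest → CE fluorescence. Positive direction vs DMSO baseline.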

Assay [17] addresses human RAR-related Orphan Receptor gamma (RORg), RORC (gene 6097) (UniProt P51449). Description: ATG_RORg_TRANS: Attagene TRANS-FACTORIAL HepG2 Assay for human RAR-related Orphan Receptor gamma (RORg) (AID 2283011; active = hit-call score of the fitted dose curve at least 0.9, where 1 is the maximum). Put shortly: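 Readout: reporter transcript induction (RT-PCR, fluorescent primer extension, capillary electrophoresis) after 24 h compound exposure of transiently transfected HepG2 cells carrying a RORg-Gal4 chimera and GAL4-UAS reporters; DMSO served as baseline, with increasing signal fitted.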

For assay [18], the target named is human Retinoic Acid Receptor beta (RARb), RARB (gene 5915) (UniProt P10826). Description: ATG_RARb_TRANS: Attagene TRANS-FACTORIAL HepG2 Assay for human Retinoic Acid Receptor beta (AID 2283004; active = hit-call score of the fitted dose curve at least 0.9, where 1 is the maximum). Put shortly: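 HepG2 cells transiently transfected with multiplexed GAL4-UAS reporter units expressing chimeric NR–Gal4 fusions; 24 h compound exposure. Reporter mRNA quantified by RT-PCR, 6-FAM labelling, HpaI digestion and capillary electrophoresis; gain-of-signal fitted against DMSO baseline.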
Chain of human Retinoic Acid Receptor beta (RARb), RARB (gene 5915) (P10826 whole entry, looked up, the tested form may be a part): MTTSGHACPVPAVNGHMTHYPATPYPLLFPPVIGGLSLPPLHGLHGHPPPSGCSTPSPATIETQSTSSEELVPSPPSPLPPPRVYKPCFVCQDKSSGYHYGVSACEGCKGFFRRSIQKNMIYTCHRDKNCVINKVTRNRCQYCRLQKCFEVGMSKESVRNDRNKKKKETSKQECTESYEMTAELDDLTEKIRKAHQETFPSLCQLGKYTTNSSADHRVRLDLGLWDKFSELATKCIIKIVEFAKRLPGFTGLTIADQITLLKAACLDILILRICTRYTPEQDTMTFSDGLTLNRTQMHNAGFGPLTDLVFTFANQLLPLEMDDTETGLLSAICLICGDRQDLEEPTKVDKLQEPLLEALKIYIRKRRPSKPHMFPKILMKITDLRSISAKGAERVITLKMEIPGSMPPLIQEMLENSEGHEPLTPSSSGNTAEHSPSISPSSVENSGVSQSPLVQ

Inconclusive results are not listed. The source made the active and inactive calls. Rule for the calls, unless noted: active = hit-call score of the fitted dose curve at least 0.9, where 1 is the maximum; inactive = score below 0.9.

Chain of Peroxisome proliferator-activated receptor gamma (Homo sapiens) (P37231 whole entry, looked up, the tested form may be a part): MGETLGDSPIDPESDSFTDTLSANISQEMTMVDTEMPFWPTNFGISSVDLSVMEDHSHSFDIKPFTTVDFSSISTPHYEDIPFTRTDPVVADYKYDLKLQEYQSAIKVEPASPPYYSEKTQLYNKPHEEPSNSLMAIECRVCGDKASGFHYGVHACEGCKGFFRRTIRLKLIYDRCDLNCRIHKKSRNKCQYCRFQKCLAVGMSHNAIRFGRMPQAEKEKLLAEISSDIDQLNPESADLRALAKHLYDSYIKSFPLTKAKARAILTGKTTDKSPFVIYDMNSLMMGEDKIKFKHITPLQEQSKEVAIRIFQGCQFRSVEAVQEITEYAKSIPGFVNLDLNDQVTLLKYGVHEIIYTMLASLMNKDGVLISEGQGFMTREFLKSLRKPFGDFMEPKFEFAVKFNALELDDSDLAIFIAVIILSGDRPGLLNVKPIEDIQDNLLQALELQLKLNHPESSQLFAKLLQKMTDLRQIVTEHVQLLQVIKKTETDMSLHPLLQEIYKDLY
Chain of Nuclear receptor subfamily 1 group I member 2 (Homo sapiens) (O75469 whole entry, looked up, the tested form may be a part): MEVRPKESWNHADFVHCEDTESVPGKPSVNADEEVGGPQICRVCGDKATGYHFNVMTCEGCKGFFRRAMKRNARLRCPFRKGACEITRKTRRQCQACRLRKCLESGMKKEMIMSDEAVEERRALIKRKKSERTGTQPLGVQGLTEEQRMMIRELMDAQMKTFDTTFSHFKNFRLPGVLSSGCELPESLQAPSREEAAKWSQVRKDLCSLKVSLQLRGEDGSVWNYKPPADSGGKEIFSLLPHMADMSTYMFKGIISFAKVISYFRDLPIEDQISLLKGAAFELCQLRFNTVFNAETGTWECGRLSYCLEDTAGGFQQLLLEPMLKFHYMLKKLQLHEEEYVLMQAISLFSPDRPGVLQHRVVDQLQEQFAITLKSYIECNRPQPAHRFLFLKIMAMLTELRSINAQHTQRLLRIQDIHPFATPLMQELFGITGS
Chain of Cellular tumor antigen p53 (Homo sapiens) (P04637 whole entry, looked up): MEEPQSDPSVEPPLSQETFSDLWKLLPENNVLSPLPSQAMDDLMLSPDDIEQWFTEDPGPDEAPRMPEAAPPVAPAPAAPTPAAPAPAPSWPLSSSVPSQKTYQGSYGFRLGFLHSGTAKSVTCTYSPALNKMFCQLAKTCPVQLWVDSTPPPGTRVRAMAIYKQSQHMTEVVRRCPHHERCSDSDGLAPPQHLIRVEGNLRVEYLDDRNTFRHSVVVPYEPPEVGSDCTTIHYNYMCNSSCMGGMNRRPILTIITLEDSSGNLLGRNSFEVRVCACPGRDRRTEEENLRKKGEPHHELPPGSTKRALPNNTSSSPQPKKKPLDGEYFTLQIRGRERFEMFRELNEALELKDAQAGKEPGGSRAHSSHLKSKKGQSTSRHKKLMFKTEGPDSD
Chain of human Peroxisome Proliferator-activated Receptor alpha (PPARa), PPARA (gene 5465) (Q07869 whole entry, looked up, the tested form may be a part): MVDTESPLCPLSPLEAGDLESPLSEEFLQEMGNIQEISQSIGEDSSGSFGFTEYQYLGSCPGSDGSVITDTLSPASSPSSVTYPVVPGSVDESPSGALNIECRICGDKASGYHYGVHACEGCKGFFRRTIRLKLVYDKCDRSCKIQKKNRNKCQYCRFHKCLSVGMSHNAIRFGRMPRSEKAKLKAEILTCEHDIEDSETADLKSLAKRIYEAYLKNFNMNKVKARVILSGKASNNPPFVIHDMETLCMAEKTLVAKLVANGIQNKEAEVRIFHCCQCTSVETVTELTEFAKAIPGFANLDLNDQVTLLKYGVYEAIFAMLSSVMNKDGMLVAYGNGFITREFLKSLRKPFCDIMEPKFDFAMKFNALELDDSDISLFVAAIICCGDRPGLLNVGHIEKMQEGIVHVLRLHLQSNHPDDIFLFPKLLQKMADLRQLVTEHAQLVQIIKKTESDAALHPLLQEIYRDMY
Chain of human RAR-related Orphan Receptor beta (RORb), RORB (gene 6096) (Q92753 whole entry, looked up, the tested form may be a part): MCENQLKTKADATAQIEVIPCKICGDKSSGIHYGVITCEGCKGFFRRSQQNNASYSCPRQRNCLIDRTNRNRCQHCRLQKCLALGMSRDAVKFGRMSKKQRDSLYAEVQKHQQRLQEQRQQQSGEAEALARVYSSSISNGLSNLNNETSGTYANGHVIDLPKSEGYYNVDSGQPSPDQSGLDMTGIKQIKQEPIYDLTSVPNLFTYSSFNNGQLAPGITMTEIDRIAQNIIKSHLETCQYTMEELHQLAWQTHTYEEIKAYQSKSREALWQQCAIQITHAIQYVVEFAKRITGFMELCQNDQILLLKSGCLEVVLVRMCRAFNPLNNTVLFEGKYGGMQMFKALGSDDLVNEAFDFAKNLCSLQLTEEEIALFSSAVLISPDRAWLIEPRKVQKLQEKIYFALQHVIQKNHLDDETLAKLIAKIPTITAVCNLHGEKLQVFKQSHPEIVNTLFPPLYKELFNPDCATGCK
Chain of human RAR-related Orphan Receptor gamma (RORg), RORC (gene 6097) (P51449 whole entry, looked up, the tested form may be a part): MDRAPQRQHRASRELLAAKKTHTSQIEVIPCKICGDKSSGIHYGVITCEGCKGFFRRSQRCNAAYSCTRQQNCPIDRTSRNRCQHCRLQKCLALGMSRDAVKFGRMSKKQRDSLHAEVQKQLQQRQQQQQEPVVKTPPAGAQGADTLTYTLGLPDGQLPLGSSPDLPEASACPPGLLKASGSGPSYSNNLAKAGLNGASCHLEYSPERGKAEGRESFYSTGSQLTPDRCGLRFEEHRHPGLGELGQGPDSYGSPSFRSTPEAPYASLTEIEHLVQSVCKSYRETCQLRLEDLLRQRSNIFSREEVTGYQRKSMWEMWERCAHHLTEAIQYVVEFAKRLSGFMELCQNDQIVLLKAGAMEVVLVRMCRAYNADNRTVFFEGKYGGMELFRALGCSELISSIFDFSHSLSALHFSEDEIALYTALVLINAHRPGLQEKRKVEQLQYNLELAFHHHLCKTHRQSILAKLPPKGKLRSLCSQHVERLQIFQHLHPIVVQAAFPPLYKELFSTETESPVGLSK

Regarding `C=C(C)C(=O)OCCOCCOCCOC(=O)C(=C)C`, the compound was called inactive in assay [1], in assay [2], in assay [3], in assay [4], in assay [5] and in assay [6]. Moreover, the result in [7], in [8], in assay [9], in assay [10], in assay [11] and in assay [12] was inactive. In addition, the outcome in assay [13] and in [14] was inactive.

As for `O=CN1CCOCC1`, the result in assay [1], in assay [2], in [3], in assay [4], in assay [5] and in assay [6] was inactive. Also, the outcome in assay [7], in assay [8], in assay [9], in [10], in assay [15] and in assay [12] was inactive. Moreover, the result in assay [13], in [16] and in assay [17] was inactive.

For `CSCCC=O`, the outcome in assay [1], in assay [2], in assay [3], in [4], in assay [5] and in assay [6] was inactive. Also, the outcome in [7], in assay [8], in [9] and in [12] was inactive. In addition, the AC50 was 56.3 µM (active) in assay [13] and 10.6 µM (active) in assay [14].

Take `CS(=O)(=O)c1ccc(C2=C(c3ccccc3)C(=O)OC2)cc1`: the call in [1], in [2], in assay [3], in [4], in assay [5] and in assay [6] was inactive. The outcome in assay [7], in assay [8], in [9], in assay [18], in assay [12] and in [13] was inactive. In [14], the result was inactive.
